# Test results as given in PubChem BioAssay (EPA / NIEHS).
# Activity calls are given as the source filed them. How the source made its calls: active means hit-call score of the fitted dose curve at least 0.9, where 1 is the maximum; inactive means score below 0.9.
# Assay: APR_HepG2_StressKinase_1hr: Apredica 1-hour HepG2 Assay for Stress Kinase (AID 2282906)
# Settings: HepG2 stress kinase (phospho-c-Jun) imaging, actives raise or lower the signal
# Procedure: APR_HepG2_1hr is a cell-based, multiplexed-readout assay that uses HepG2, a human liver cell line, with measurements taken at 1 hour after chemical dosing in a 384-well plate.APR_HepG2_StressKinase_1hr is one of 10 assay component(s) measured or calculated from the APR_HepG2_1hr assay. It is designed to make measurements of enzyme activity, a form of enzyme reporter, as detected with fluorescence intensity signals by HCS Fluorescent Imaging technology.Data from the assay component APR_HepG2_StressKinase_1hr was analyzed into 1 assay endpoint. This assay endpoint, APR_HepG2_StressKinase_1hr, was analyzed with bidirectional fitting relative to DMSO as the negative control and baseline of activity. Using a type of enzyme reporter, measures of protein for gain or loss-of-signal activity can be used to understand the signaling at the pathway-level as they relate to the gene . Furthermore, this assay endpoint can be referred to as a primary readout, because this assay has produced multiple assay endpoints where this one serves a signaling function. To generalize the intended target to other relatable targets, this assay endpoint is annotated to the cell cycle intended target family, where the subfamily is stress response.
# Cells were treated with dimethyl sulfoxide (DMSO) as a solvent control at a final concentration of 0.5% v/v or with compounds in DMSO with a resulting final DMSO concentration of 0.5% v/v. Compound treatment was done at concentrations of 0.39, 0.78, 1.56, 3.12, 6.24, 12.5, 25, 50, 100, and 200 uM in duplicate on each plate. Cells were treated with compounds for 1, 24, or 72 hr. Carbonyl […] m-chloro-phenylhydrazone (CCCP) and taxol were used as positive controls for mitochondrial function and cytoskeletal stability, respectively; DMSO served as the negative control for this experiment. Cells were fixed by the direct addition of 50 uL formaldehyde in Hank's Balanced Salt Solution (HBSS) to a final concentration of 3.7%. After incubation in the fixation medium for 30 min at room temperature (293-298 K), cells were rinsed twice with HBSS and treated with cell permeabilization buffer (16 uL of 0.5% Triton X-100) for 10 min at room temperature (293-298 K) before labeling. For mitochondrial membrane potential and mitochondrial measurements, pre-fixed cells were incubated with 50 uL of MitoTracker Red CMXRos (Invitrogen) at a concentration of 250 nM for 30 min before fixation. In the remaining cases, post-fixed cells were labeled by incubation with a multiplexed mixture of primary antibodies in HBSS for 60 min at room temperature (293-298 K) to detect immunoreactivity of c-Jun (1:500), phospho-histone H3 (1:100), phospho-histone H2A.x (1:200), p53 (1:400), alpha-tubulin (1:200) and Hoechst 33342 (2 ug/mL). Cells were labeled for multiplexed imaging on two separate plates: a) Hoechst 33342, MitoTracker Red, phospho-histone H3, and alpha-tubulin, and b) Hoechst 33342, phospho-histone H2A.x, and c-Jun. A final rinse with HBSS (50 uL) was performed before analysis. The primary and secondary antibodies for the proteins were phospho-histone H3 (rabbit anti-phospho-histone H3 and FITC-donkey anti-rabbit IgG), phospho-histone H2A.x (mouse anti-phospho-histone H2A.x and FITC-donkey anti-mouse IgG), c-Jun (rabbit anti-phospho-c-Jun and Cy3-donkey anti-rabbit IgG), p53 (sheep anti-p53 and Cy5-donkey anti-sheep IgG), alpha-tubulin (mouse anti-alpha-tubulin and Cy5-donkey anti-mouse IgG). These antibodies are available as the CellCiphr HepG2 assay kit (Millipore).Digital images of each well were captured using a Cellomics ArrayScan VTI (Thermo Scientific Cellomics) (0.8 NA objective, 0.63x optical coupler, and XF-93 filter set) at 20x magnification. The images were acquired using the autofocus feature of the ArrayScan instrument, which entails the following steps. First, the camera focuses on channel 1 (Hoechst 33342), where nuclei are identified. Second, a Z offset of 1 um is used for capturing mitochondria (MitoTracker Red). […]
SMILES,outcome,AC50
N#Cc1c[nH]cc1-c1cccc2c1OC(F)(F)O2,inactive,–
CC(C)N1C(=O)N(c2ccccc2)CSC1=NC(C)(C)C,inactive,–
COC(=O)N(C(=O)N1CO[C@@]2(C(=O)OC)Cc3cc(Cl)ccc3C2=N1)c1ccc(OC(F)(F)F)cc1,inactive,–
N#Cc1c(Cl)cccc1Cl,inactive,–
CNC(=O)Oc1cccc2ccccc12,inactive,–
CCN(CC)C(=O)C(C)Oc1cccc2ccccc12 (stereo not given),inactive,–
CN=C=S,inactive,–
Cc1ccc(N=CN(C)C=Nc2ccc(C)cc2C)c(C)c1,–,75.4 µM (active)
CSC(=O)c1c(C(F)F)nc(C(F)(F)F)c(C(=O)SC)c1CC(C)C,inactive,–
CCCCC(C#N)(Cn1cncn1)c1ccc(Cl)cc1 (stereo not given),inactive,–
Cn1c(-c2ccccc2)cc(-c2ccccc2)[n+]1C,inactive,–
CCCN(CC)CC1COC2(CCC(C(C)(C)C)CC2)O1 (stereo not given),inactive,–
CCC(C)n1c(=O)[nH]c(C)c(Br)c1=O (stereo not given),inactive,–
CCNC(=O)NC(=O)C(C#N)=NOC,inactive,–
COC(=O)NS(=O)(=O)c1ccc(N)cc1,inactive,–
CC1(C)CCC(=Cc2ccc(Cl)cc2)C1(O)Cn1cncn1 (stereo not given),inactive,–
CCOc1cc(C(C)(C)C)ccc1C1COC(c2c(F)cccc2F)=N1 (stereo not given),inactive,–
CC1(C)CON(Cc2ccccc2Cl)C1=O,inactive,–
CCCC(=NOCC)C1=C(O)CC(CC(C)SCC)CC1=O (stereo not given),inactive,–
O=C(Nc1ccccc1-c1ccc(Cl)cc1)c1cccnc1Cl,inactive,–

SMILES,outcome,AC50
CC(C)Oc1cccc(NC(=O)c2ccccc2C(F)(F)F)c1,inactive,–
COc1ccc(-c2ccccc2)cc1NNC(=O)OC(C)C,inactive,–
CCOC(=O)C(C)OC(=O)c1cc(Oc2ccc(C(F)(F)F)cc2Cl)ccc1[N+](=O)[O-] (stereo not given),inactive,–
Cc1nc(N(C)C)nc(OC(=O)N(C)C)c1C,inactive,–
CCOP(=O)(OCC)Oc1nc(Cl)c(Cl)cc1Cl,inactive,–
COC(=O)NC(=S)Nc1ccccc1NC(=S)NC(=O)OC,inactive,–
CS(=O)(=O)c1ccc(C(=O)C2C(=O)CCCC2=O)c([N+](=O)[O-])c1,inactive,–
CCOP(=S)(OCC)Oc1nc(Cl)n(C(C)C)n1,inactive,–
C=C(C)CN(CC)c1c([N+](=O)[O-])cc(C(F)(F)F)cc1[N+](=O)[O-],inactive,–
CC(C)C1(C)N=C(c2ncccc2C(=O)O)NC1=O (stereo not given),inactive,–
Cc1cc(C)nc(Nc2ccccc2)n1,inactive,–
COc1cc(OC)nc(NC(=O)NS(=O)(=O)c2ncccc2OCC(F)(F)F)n1,inactive,–
CCOc1nc(F)cc2nc(S(=O)(=O)Nc3c(Cl)cccc3Cl)nn12,inactive,–
O=C1C2CC=CCC2C(=O)N1SC(Cl)(Cl)Cl (stereo not given),–,87.6 µM (active)
CC(C)(C)C(=O)C(Oc1ccc(Cl)cc1)n1cncn1 (stereo not given),inactive,–
COCC(C)N(C(=O)CCl)c1c(C)csc1C (stereo not given),inactive,–
Nc1c(Cl)c(Cl)nc(C(=O)O)c1Cl,inactive,–
Nc1cnn(-c2ccccc2)c(=O)c1Cl,inactive,–
CN/C(=N\[N+](=O)[O-])NCc1cnc(Cl)s1,inactive,–
N#CN=C1SCCN1Cc1ccc(Cl)nc1,inactive,–
